{
  "source": "PubChem BioAssay AID1851",
  "about": "(National Center for Advancing Translational Sciences (NCATS), 2009)",
  "note": "Screen size: about 16,000 compounds; about 5,100 (32%) were called active. About 25% were inconclusive and are not listed. The call rests on the fitted dose curve; in most records, active means well fitted curve in the direction sought with a large enough effect; inconclusive means small, poorly fitted or top-dose-only effect, or effect the other way; inactive means no such curve, though single readings can be large or run the other way. The list shows a part of the results. Where a structure was tested more than once in an assay, its records may differ in their call. On the % scale 0 is the no-effect control and ±100 the full control effect.",
  "data": [
    {"target": "Cytochrome P450 3A4 (Homo sapiens) (UniProt P08684)", "sequence (P08684 whole entry, looked up)": "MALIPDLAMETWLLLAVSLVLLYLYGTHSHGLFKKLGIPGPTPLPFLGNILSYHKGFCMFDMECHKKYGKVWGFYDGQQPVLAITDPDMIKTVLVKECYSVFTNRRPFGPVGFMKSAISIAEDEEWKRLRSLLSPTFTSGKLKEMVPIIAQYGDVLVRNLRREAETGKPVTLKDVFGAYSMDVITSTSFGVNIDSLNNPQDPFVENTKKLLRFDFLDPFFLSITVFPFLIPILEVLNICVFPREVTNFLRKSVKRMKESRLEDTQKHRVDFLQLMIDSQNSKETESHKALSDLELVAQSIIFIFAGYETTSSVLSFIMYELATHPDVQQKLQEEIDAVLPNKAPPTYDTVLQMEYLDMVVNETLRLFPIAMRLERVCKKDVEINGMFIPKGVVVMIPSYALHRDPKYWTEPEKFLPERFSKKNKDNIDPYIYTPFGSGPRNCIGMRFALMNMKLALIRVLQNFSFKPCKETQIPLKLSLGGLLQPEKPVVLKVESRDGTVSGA", "assay": "Cytochrome panel assay with activity outcomes", "settings": "recombinant CYP, pro-luciferin dealkylation, luminescence, p450-cyp3a4; series mostly up to 57.1 µM; activity, negative = inhibition: at the top concentration", "values": [
      {"smiles": "N[C@@H](Cc1ccccc1)P(=O)(O)O", "activity, negative = inhibition": "-2.63% [at 11.4 µM] (inactive)"},
      {"smiles": "O=C=Nc1ccc(Cc2ccc(N=C=O)cc2)cc1", "note": "(tested in a mixture with another compound)", "activity, negative = inhibition": "6.47% [at 11.4 µM] (inactive)"},
      {"smiles": "NS(=O)(=O)C[C-]1C=C[CH]([Sb-]([Cl])([Cl])([Cl])([Cl])[Cl])C=C1.c1ccncc1", "note": "(configuration not stated)", "activity, negative = inhibition": "7.76% [at 11.4 µM] (inactive)"},
      {"smiles": "COc1cc(/C=N/NC(=O)CN2CC(c3ccccc3)CC2=O)ccc1OC(=O)N(C)C", "note": "(configuration not stated)", "activity, negative = inhibition": "-11.8% (inactive)"},
      {"smiles": "COC(=O)CN1CN(c2ccccc2)C2(CCN(Cc3ccc4ccccc4c3)CC2)C1=O", "AC50": "15.8 µM (active)"},
      {"smiles": "C=CCn1c(O)c(C(CC)=NC2CC2)c(=O)[nH]c1=O", "activity, negative = inhibition": "-14.9% [at 2.29 µM] (inactive)"},
      {"smiles": "Cn1ccnc1", "activity, negative = inhibition": "4.6% (inactive)"},
      {"smiles": "Cc1ccc2c(c1)N(CCC(=O)N1CCC3(CC1)OCCO3)C(=O)C(C)O2", "note": "(configuration not stated)", "AC50": "2 µM (active)"},
      {"smiles": "Cc1cc(C)cc(NC(=S)NC2CC3CCC(C2)N3Cc2ccco2)c1", "note": "(configuration not stated)", "activity, negative = inhibition": "-17.6% (inactive)"},
      {"smiles": "N/C(=N\\N=C/c1ccc(-c2ccc(O)c(C(=O)O)c2)o1)N[N+](=O)[O-]", "activity, negative = inhibition": "-39.2% (inactive)"},
      {"smiles": "C(=NC12CN3CN(CN(C3)C1)C2)c1cccs1", "activity, negative = inhibition": "6.71% (inactive)"},
      {"smiles": "O=C(O)CCCC[C@H]1SC[C@H]2NC(=O)N[C@@H]21", "activity, negative = inhibition": "0.249% [at 25.6 µM] (inactive)"},
      {"smiles": "Cc1ncsc1CCCl", "activity, negative = inhibition": "6.86% (inactive)"},
      {"smiles": "C1C[C@@H]2CN(CCCN3CCOCC3)[C@@H](C1)O2", "activity, negative = inhibition": "-5.91% [at 11.4 µM] (inactive)"},
      {"smiles": "NC[C@@H](O)CSP(=O)(O)O", "activity, negative = inhibition": "2.73% [at 11.4 µM] (inactive)"},
      {"smiles": "COc1cc2c3cc1Oc1c(O)c(OC)cc4c1[C@@H](Cc1ccc(cc1)Oc1cc(ccc1O)C[C@H]3N(C)CC2)N(C)CC4", "activity, negative = inhibition": "-12.1% [at 11.4 µM] (inactive)"},
      {"smiles": "C[C@H](OP(=O)(O)O)[C@H](N)C(=O)O", "activity, negative = inhibition": "-9.79% [at 11.4 µM] (inactive)"},
      {"smiles": "Oc1ccc2c3c1O[C@H]1c4c(c5ccccc5n4Cc4ccccc4)C[C@]4(O)[C@H](C2)N(CC2CC2)CC[C@@]314", "AC50": "10 µM (active)"},
      {"smiles": "NCCc1ccc(O)cc1", "activity, negative = inhibition": "inactive"},
      {"smiles": "C=C[C@@H]1CN2CC[C@H]1C[C@H]2[C@H](O)c1ccnc2ccccc12", "activity, negative = inhibition": "-1.79% [at 11.4 µM] (inactive)"},
      {"smiles": "CCCC[N+]1(C)[C@@H]2CC(OC(=O)[C@@H](CO)c3ccccc3)C[C@H]1[C@H]1O[C@H]12", "note": "(some centres not stated)", "activity, negative = inhibition": "-9.71% (inactive)"},
      {"smiles": "Oc1ccc2c3c1O[C@H]1c4[nH]c5c(c4C[C@@]4(O)[C@@H](C2)N(CC2CC2)CC[C@]314)C[C@]1(O)[C@H]2Cc3ccc(O)c4c3[C@@]1(CCN2CC1CC1)[C@@H]5O4", "activity, negative = inhibition": "-17.9% (inactive)"},
      {"smiles": "O=C1c2ccccc2-c2cc([N+](=O)[O-])c([N+](=O)[O-])cc21", "AC50": "0.501 µM (active)"},
      {"smiles": "O=C(Nc1ccc(Cl)cc1C(=O)c1ccccc1Cl)c1ccco1", "activity, negative = inhibition": "-25.6% (inactive)"},
      {"smiles": "O=c1c2ccccc2c2ccccc2c(=O)n1-c1cc2c3ccccc3ccc2c2ccccc12", "activity, negative = inhibition": "-20.6% [at 11.4 µM] (inactive)"},
      {"smiles": "C=C(CC1(C(C)NP(=O)(c2ccccc2)c2ccccc2)CC1)c1ccccc1", "note": "(configuration not stated)", "AC50": "3.98 µM (active)"},
      {"smiles": "CCCC[N+]12CCC(CC1)C(C(=O)c1cccs1)C2", "note": "(configuration not stated)", "activity, negative = inhibition": "-11.1% (inactive)"},
      {"smiles": "ClCCNc1nc2ccc(Cl)cc2[nH]1", "activity, negative = inhibition": "13.4% (inactive)"},
      {"smiles": "CC1(C)N(O)C(c2ccc(C(=O)O)cc2)=[N+]([O-])C1(C)C", "activity, negative = inhibition": "-3.6% (inactive)"},
      {"smiles": "CC(Oc1ccc(-c2ccccc2)cc1)C(=O)O", "note": "(configuration not stated)", "activity, negative = inhibition": "4.5% [at 11.4 µM] (inactive)"},
      {"smiles": "Oc1cccc2cccnc12", "activity, negative = inhibition": "-3.42% [at 11.4 µM] (inactive)"},
      {"smiles": "COc1ccc(Cn2c(N)c(C(=O)NCc3ccco3)c3nc4ccccc4nc32)cc1", "AC50": "11.2 µM (active)"},
      {"smiles": "CS(=N)(=O)CC[C@H](N)P(=O)(O)O", "note": "(some centres not stated)", "activity, negative = inhibition": "1.43% [at 11.4 µM] (inactive)"},
      {"smiles": "CCOP(=O)(CN(CC)CCNP(=O)(OCC)OCC)OCC", "activity, negative = inhibition": "10.5% [at 2.29 µM] (inactive)"},
      {"smiles": "O=C(c1ccc(-c2nnc(Nc3ccccc3)c3ccccc23)cc1)N1C[C@H]2C[C@H](C1)c1cccc(=O)n1C2", "AC50": "31.6 µM (active)"},
      {"smiles": "c1ccc2cc(CC3=NCCN3)ccc2c1", "activity, negative = inhibition": "2.4% (inactive)"},
      {"smiles": "C[C@@H]1O[C@@H](O[C@H]2C[C@@H](O)[C@]3(CO)[C@@H]4[C@@H](O)C[C@]5(C)[C@H]([C@@H]6COC(=O)C6)CC[C@@]5(O)[C@H]4CC[C@@]3(O)C2)[C@H](O)[C@H](O)[C@@H]1O", "activity, negative = inhibition": "-2.34% (inactive)"},
      {"smiles": "COCCNC(=S)N1C2CCC1CC(NC(=O)NC13CC4CC(CC(C4)C1)C3)C2", "note": "(configuration not stated)", "AC50": "3.16 µM (active)"},
      {"smiles": "CCOP(=O)(OCC)C(NC(C)=O)C(Cl)(Cl)Cl", "note": "(configuration not stated)", "activity, negative = inhibition": "-11.2% (inactive)"},
      {"smiles": "O=C(O)/C=C(\\CC(=O)O)C(=O)O", "activity, negative = inhibition": "-2.52% [at 11.4 µM] (inactive)"},
      {"smiles": "CCC1(C)CC(=O)NC(=O)C1", "activity, negative = inhibition": "-6.38% [at 25.6 µM] (inactive)"},
      {"smiles": "C=CCN1C[C@H](C)N([C@H](c2ccc(C(=O)N(CC)CC)cc2)c2cccc(O)c2)C[C@H]1C", "AC50": "12.6 µM (active)"},
      {"smiles": "CC[N+](CC)(CCNC(=O)C(=O)NCC[N+](CC)(CC)Cc1ccccc1Cl)Cc1ccccc1Cl", "activity, negative = inhibition": "-14.7% (inactive)"},
      {"smiles": "Cc1cc2c(C(F)(F)F)cc(=O)oc2c2c1NCCC2", "activity, negative = inhibition": "-22.3% (inactive)"},
      {"smiles": "O=C(Nc1cccc(F)c1)N1CC2(CCNCC2)C1", "activity, negative = inhibition": "-2.67% (inactive)"},
      {"smiles": "C[N+]1([O-])[C@@H]2CC[C@H]1CC(OC(=O)[C@@H](CO)c1ccccc1)C2", "note": "(some centres not stated)", "activity, negative = inhibition": "-4.21% [at 25.6 µM] (inactive)"},
      {"smiles": "CC(C)(C)C(=O)CP(=O)(O)O", "activity, negative = inhibition": "-7.32% [at 11.4 µM] (inactive)"},
      {"smiles": "CC(C)[C@H](CO)Nc1nc(Nc2cccc(Cl)c2)c2ncn(C(C)C)c2n1", "AC50": "12.6 µM (active)"},
      {"smiles": "Cc1nc2sccc2c(=O)n1-c1ccccc1Cl", "activity, negative = inhibition": "4.91% [at 2.29 µM] (inactive)"},
      {"smiles": "CN1CCN(c2cc(N3CCCC3)c([N+](=O)[O-])cc2F)CC1", "activity, negative = inhibition": "-9.54% (inactive)"},
      {"smiles": "COc1ccc(CNC(=O)/C=C\\c2ccc3[nH]cc(CCN(C)C)c3c2)cc1", "AC50": "15.8 µM (active)"},
      {"smiles": "N=C1c2ccccc2CN1NC(=O)c1ccc(Cl)cc1", "activity, negative = inhibition": "-1.51% (inactive)"},
      {"smiles": "C[C@@H](Cc1ccc(OCC(=O)O)cc1)NC[C@H](O)c1cccc(Cl)c1", "AC50": "25.1 µM (active) and inactive"},
      {"smiles": "CC(NCc1ccc(Cl)cc1)C(O)c1ccccc1", "note": "(configuration not stated)", "activity, negative = inhibition": "-27% (inactive)"},
      {"smiles": "c1ccc2c([C@@H]3CCN(CCN4CCOCC4)C3)c[nH]c2c1", "activity, negative = inhibition": "-4.68% [at 11.4 µM] (inactive)"},
      {"smiles": "Cc1ccc(C2(c3ccc(C)c(O)c3C)CCN(C)CC2)c(C)c1O", "activity, negative = inhibition": "-1.39% [at 11.4 µM] (inactive)"},
      {"smiles": "N=C(N)c1ccc(-c2ccc(-c3ccc(C(=N)N)cc3)o2)cc1", "activity, negative = inhibition": "3.4% [at 11.4 µM] (inactive)"}
    ]}
  ]
}
